From PubChem BioAssay
For part of these data: Entries with a potency or affinity are not part of this list. Active and inactive are the calls of the source. Unless noted, how the calls were made is not given here.

Tests used:
[1] = antimalarial activity against Dd2 strain (AID 2302;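 active means growth inhibition above 50% at the single 2 µM test dose, taken to imply half-maximal potency below 2 µM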;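 further: 0% = DMSO untreated growth and 100% = chloroquine plus artemisinin killed control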); conditions: P. falciparum Dd2 in RBCs, LDH growth readout, 72 h; at 2 µM; stronger effect = higher value
[2] = human hepatoma cell viability loss – ATP luminescence, cytotoxicity control for P. falciparum antimalarial project, primary screen (AID 2303;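 active means inhibition above 50%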;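 further: 0% = DMSO wells and 100% = digitonin-killed cells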); conditions: HepG2 viability, 24-48 h, at 10 µM, stronger effect = higher value
[3] = molecular target: L-lactate dehydrogenase (Plasmodium falciparum (isolate CDC / Honduras)) (UniProt Q27743); assay: PfLDH activity inhibition – cell lysate, 3D7 strain, counter-screen for P. falciparum growth inhibition project (AID 2304);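 further: 0% = vehicle and 100% = reference inhibitor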; conditions: P. falciparum 3D7 crude extract, LDH APAD/NBT absorbance; at 2 µM; stronger effect = higher value
L-lactate dehydrogenase (Plasmodium falciparum (isolate CDC / Honduras)), sequence (Q27743 whole entry, looked up): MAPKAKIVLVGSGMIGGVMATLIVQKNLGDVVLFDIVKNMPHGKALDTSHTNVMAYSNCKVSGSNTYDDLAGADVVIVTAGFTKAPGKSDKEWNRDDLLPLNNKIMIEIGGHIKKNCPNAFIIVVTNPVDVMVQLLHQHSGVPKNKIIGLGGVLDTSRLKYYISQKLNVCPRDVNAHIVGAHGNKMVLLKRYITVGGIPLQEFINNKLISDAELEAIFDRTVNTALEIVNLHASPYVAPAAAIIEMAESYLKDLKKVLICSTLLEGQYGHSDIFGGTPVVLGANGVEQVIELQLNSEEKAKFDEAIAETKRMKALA

[4] = inhibition of 3D7 malaria parasite growth – strain 3D7 (AID 2306);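 further: 0% = DMSO wells and 100% = chloroquine plus artemisinin control wells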; conditions: P. falciparum 3D7 erythrocytic growth, LDH absorbance, 72 h; at 2 µM; stronger effect = higher value
[5] = molecular target: Calcium-dependent protein kinase 1 (Plasmodium falciparum (isolate 3D7)) (UniProt P62344); assay: PfCDPK1 kinase inhibitors, biochemical, TCAMS library (AID 1159585; cut-off not given, nearly all actives have IC50 up to about 0.98 µM;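 further: inhibitors leave more ATP so luminescence rises with inhibition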); conditions: recombinant PfCDPK1, Kinase-Glo ATP depletion luminescence
Calcium-dependent protein kinase 1 (Plasmodium falciparum (isolate 3D7)), sequence (P62344 whole entry, looked up): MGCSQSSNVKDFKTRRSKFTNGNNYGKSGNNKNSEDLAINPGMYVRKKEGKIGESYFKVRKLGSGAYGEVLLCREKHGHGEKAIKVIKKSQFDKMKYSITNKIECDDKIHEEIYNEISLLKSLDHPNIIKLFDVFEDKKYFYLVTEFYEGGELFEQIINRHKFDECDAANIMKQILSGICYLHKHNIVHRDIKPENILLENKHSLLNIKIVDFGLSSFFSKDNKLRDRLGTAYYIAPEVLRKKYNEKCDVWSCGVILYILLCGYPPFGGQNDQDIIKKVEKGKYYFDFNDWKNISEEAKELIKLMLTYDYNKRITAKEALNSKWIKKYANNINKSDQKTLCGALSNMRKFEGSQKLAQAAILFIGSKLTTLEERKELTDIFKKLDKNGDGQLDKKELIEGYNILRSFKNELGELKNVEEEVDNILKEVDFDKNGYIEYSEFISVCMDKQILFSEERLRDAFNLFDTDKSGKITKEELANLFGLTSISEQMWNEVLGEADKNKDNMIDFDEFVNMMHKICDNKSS

[6] = molecular target: Plasmodium falciparum protein kinase 6 (PK6, PF3D7_1337100) (UniProt Q8IDW1); assay: PfPK6 kinase inhibitors, biochemical, TCAMS library (AID 1159586); conditions: recombinant PfPK6, Kinase-Glo ATP depletion luminescence
Plasmodium falciparum protein kinase 6 (PK6, PF3D7_1337100), sequence (Q8IDW1 1-305): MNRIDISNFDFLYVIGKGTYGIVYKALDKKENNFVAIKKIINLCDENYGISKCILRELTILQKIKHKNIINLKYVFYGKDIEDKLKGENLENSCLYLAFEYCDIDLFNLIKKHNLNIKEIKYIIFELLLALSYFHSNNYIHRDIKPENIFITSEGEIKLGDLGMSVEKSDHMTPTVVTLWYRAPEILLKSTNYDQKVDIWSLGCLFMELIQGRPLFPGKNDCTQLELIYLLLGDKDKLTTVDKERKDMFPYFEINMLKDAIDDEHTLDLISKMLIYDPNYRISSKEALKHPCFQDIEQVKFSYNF

[7] = molecular target: Protein kinase 7 (PK7), Plasmodium falciparum 3D7 (PF3D7_0213400) (UniProt Q7YTF7); assay: inhibition of Plasmodium PK7 catalytic activity – biochemical, TCAMS antimalarial set, Kinase-Glo luminescence (AID 1159587); conditions: recombinant PfPK7, Kinase-Glo ATP depletion luminescence
Protein kinase 7 (PK7), Plasmodium falciparum 3D7 (PF3D7_0213400), sequence (Q7YTF7 1-343): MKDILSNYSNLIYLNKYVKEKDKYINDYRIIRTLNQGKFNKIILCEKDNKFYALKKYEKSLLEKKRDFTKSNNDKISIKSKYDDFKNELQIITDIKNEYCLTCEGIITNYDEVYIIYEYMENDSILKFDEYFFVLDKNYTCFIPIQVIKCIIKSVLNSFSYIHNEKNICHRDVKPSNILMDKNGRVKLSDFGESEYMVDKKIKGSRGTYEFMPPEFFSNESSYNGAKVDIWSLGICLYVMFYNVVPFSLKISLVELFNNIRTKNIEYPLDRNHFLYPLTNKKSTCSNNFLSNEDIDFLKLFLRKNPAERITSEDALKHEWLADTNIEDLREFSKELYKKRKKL

[8] = molecular target: Calcium-dependent protein kinase 4 (Plasmodium falciparum (isolate 3D7)) (UniProt Q8IBS5); assay: PfCDPK4 kinase inhibitors, biochemical, TCAMS library (AID 1159588; cut-off not given, nearly all actives have IC50 up to about 0.91 µM); conditions: recombinant PfCDPK4, Kinase-Glo ATP depletion luminescence
Calcium-dependent protein kinase 4 (Plasmodium falciparum (isolate 3D7)), sequence (Q8IBS5 whole entry, looked up): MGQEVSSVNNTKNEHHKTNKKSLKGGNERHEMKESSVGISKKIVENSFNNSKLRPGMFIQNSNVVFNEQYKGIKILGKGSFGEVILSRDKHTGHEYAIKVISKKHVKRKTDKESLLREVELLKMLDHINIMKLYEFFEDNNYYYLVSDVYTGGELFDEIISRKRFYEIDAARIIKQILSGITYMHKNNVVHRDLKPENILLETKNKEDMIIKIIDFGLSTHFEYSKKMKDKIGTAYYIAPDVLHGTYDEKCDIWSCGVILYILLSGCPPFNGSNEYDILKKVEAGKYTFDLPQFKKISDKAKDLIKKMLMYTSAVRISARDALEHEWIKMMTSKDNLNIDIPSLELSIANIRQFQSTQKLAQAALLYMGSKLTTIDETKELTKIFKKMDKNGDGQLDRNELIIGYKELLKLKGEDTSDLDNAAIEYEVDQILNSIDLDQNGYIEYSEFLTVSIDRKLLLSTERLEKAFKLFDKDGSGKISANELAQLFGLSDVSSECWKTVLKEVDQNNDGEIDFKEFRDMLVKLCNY

NC1=NC2(CCCCC2)N(OCCCCCCC2CCCCC2)C(N)=N1
inactive: growth inhibition [1] 49% | inhibition [3] -4% | outcome [5] | outcome [6] | outcome [7] | outcome [8]
active: inhibition [2] 77% | growth inhibition [4] 97%

COc1cc2c(c(Cl)c1OC)CCN(Cc1ccccc1)CC2c1ccc(C(N)=O)cc1 (configuration not stated)
inactive: inhibition [2] 7% | inhibition [3] -5% | outcome [5] | outcome [6] | outcome [7] | outcome [8]
active: growth inhibition [1] 60% | growth inhibition [4] 97%

O=C([C@H]1C[C@@H]1c1ccccc1)N(Cc1ccc(-c2ccc(CNCCc3ccccc3)cc2)cc1)C1CCNCC1
active: growth inhibition [4] 96%
inactive: growth inhibition [1] 39% | inhibition [2] 36% | inhibition [3] -5% | outcome [5] | outcome [6] | outcome [7] | outcome [8]

COc1ccc2ncc(F)c([C@H](O)CN3CCC(NCc4ccc5c(c4)OCCO5)CC3)c2c1
active: growth inhibition [1] 99% | growth inhibition [4] 102%
inactive: inhibition [2] 1% | inhibition [3] -5% | outcome [5] | outcome [6] | outcome [7] | outcome [8]

N#Cc1ccc(-c2ccc(C(=O)NCC3CCN(CCN4CCC(c5ccc6c(c5OCC(N)=O)CCCC6)CC4)CC3)cc2)cc1
active: growth inhibition [1] 99% | inhibition [2] 56% | growth inhibition [4] 99%
inactive: inhibition [3] -7% | outcome [5] | outcome [6] | outcome [7] | outcome [8]

Cc1nc(-c2cccc(Nc3nccc(NCC(O)c4cccc(F)c4)n3)c2)cs1 (configuration not stated)
active: growth inhibition [1] 59% | growth inhibition [4] 98%
inactive: inhibition [2] 39% | inhibition [3] 1% | outcome [5] | outcome [6] | outcome [7] | outcome [8]

CC1CCCC(NCc2c(O)ccc3ccccc23)C1 (configuration not stated)
inactive: growth inhibition [1] 25% | inhibition [2] 10% | inhibition [3] 1% | outcome [5] | outcome [6] | outcome [7] | outcome [8]
active: growth inhibition [4] 93%

CCCCNC(=O)[C@@H](NC(=O)c1ccc(O)c(-c2ccc(Cl)c(Cl)c2)c1)C(C)C
active: growth inhibition [1] 98% | growth inhibition [4] 97%
inactive: inhibition [2] -4% | inhibition [3] 2% | outcome [5] | outcome [6] | outcome [7] | outcome [8]

CCNC(=O)Nc1cccc(-c2cccc(-c3nc4c(C)cccc4[nH]3)c2)c1
inactive: growth inhibition [1] 31% | inhibition [2] 7% | inhibition [3] 4% | outcome [5] | outcome [6] | outcome [7] | outcome [8]
active: growth inhibition [4] 85%

COc1cc(NC(=O)/C=C/c2ccccc2OC(F)(F)F)cc(OCCN2CCC(O)(c3ccccc3)CC2)c1
active: growth inhibition [1] 50% | inhibition [2] 61% | growth inhibition [4] 102%
inactive: inhibition [3] 2% | outcome [5] | outcome [6] | outcome [7] | outcome [8]

N#CC(c1cccc(Cl)c1)c1ccc2c(C(F)(F)F)cc(C(F)(F)F)nc2n1 (configuration not stated)
inactive: inhibition [3] 4% | outcome [5] | outcome [6] | outcome [7] | outcome [8]
active: growth inhibition [1] 97% | inhibition [2] 52% | growth inhibition [4] 96%

CCOc1c(CNCCCNc2cc(=O)c3ccccc3[nH]2)cc(Br)cc1OC
active: growth inhibition [4] 80%
inactive: growth inhibition [1] 18% | inhibition [2] 10% | inhibition [3] -9% | outcome [5] | outcome [6] | outcome [7] | outcome [8]

CCOC(=O)c1c(C)n(-c2ccccc2)c2ccc(OC(=O)c3ccc(S(=O)(=O)N(CC)CC)cc3)cc12
inactive: inhibition [2] -6% | inhibition [3] -3% | outcome [5] | outcome [6] | outcome [7] | outcome [8]
active: growth inhibition [1] 63% | growth inhibition [4] 94%

CN(C)C(=O)n1cnc(S(=O)(=O)N(C)c2ccc(Cl)cc2)n1
inactive: inhibition [2] 7% | inhibition [3] 3% | outcome [5] | outcome [6] | outcome [7] | outcome [8]
active: growth inhibition [1] 80% | growth inhibition [4] 88%

CCN(CCCN1CCCCC1)c1cc(C)nc(Nc2cc(Br)ccc2C)n1
active: growth inhibition [4] 98%
inactive: growth inhibition [1] 39% | inhibition [2] 32% | inhibition [3] -7% | outcome [5] | outcome [6] | outcome [7] | outcome [8]

Cc1nnsc1C(=O)Nc1cccc(-c2cccc(-c3nc4c(C)cccc4[nH]3)c2)c1
active: growth inhibition [1] 80% | growth inhibition [4] 99%
inactive: inhibition [2] 22% | inhibition [3] 4% | outcome [5] | outcome [6] | outcome [7] | outcome [8]

CN1CCC(N2CCN(Cc3cccc(-c4ccc(-c5nc6ccc(F)cc6[nH]5)cc4)c3)CC2)CC1
inactive: inhibition [3] 3% | outcome [5] | outcome [6] | outcome [7] | outcome [8]
active: growth inhibition [1] 100% | inhibition [2] 92% | growth inhibition [4] 100%

CCCC1(NC[C@@H](O)[C@H](Cc2ccccc2)NC(=O)c2cc(NCC)cc(N3CCCCS3(=O)=O)c2)CC1
active: growth inhibition [1] 98% | growth inhibition [4] 98%
inactive: inhibition [2] 1% | inhibition [3] 0% | outcome [5] | outcome [6] | outcome [7] | outcome [8]

CN1CCN(CCCN(Cc2csc(-c3ccc(CNCc4ccccc4)cc3)n2)C(=O)Nc2cc(Cl)cc(Cl)c2)CC1
active: growth inhibition [4] 103%
inactive: growth inhibition [1] 45% | inhibition [2] 34% | inhibition [3] -2% | outcome [5] | outcome [6] | outcome [7] | outcome [8]

NC(N)=NCCN(Cc1ccccc1)c1ccccc1
active: growth inhibition [1] 98% | growth inhibition [4] 100%
inactive: inhibition [2] 8% | inhibition [3] 3% | outcome [5] | outcome [6] | outcome [7] | outcome [8]

CC(=O)Nc1ccc(CN2CCC(NC(=O)c3ccc(-c4cccc(F)c4)s3)CC2)cc1
active: growth inhibition [4] 96%
inactive: growth inhibition [1] 13% | inhibition [2] 6% | inhibition [3] 0% | outcome [5] | outcome [6] | outcome [7] | outcome [8]

c1ccc(C2=NN=C(c3ccccn3)[C@H]3[C@H]4C[C@@H]([C@@H]23)[C@@H]2[C@H]4[C@H]3C[C@@H]2c2ccccc23)nc1
inactive: inhibition [2] 39% | inhibition [3] -3% | outcome [5] | outcome [6] | outcome [7] | outcome [8]
active: growth inhibition [1] 77% | growth inhibition [4] 98%

COc1cc2c(cc1OCCN1CCC(N3CCCC3)CC1)N(C(=O)/C=C/c1ccccc1Cl)CC2
active: growth inhibition [1] 68% | growth inhibition [4] 100%
inactive: inhibition [2] 38% | inhibition [3] -7% | outcome [5] | outcome [6] | outcome [7] | outcome [8]

CN(C)CCN(C)Cc1ccc(-c2ccc3c(Nc4ccc(F)cc4Cl)ccnc3c2)o1
active: growth inhibition [1] 100% | growth inhibition [4] 101%
inactive: inhibition [2] 31% | inhibition [3] 5% | outcome [5] | outcome [6] | outcome [7] | outcome [8]

Cc1ccc(NC(=O)c2ccc(NCCCN3CC(C)CC(C)C3)c([N+](=O)[O-])c2)cc1F (configuration not stated)
inactive: inhibition [2] 18% | inhibition [3] -8% | outcome [5] | outcome [6] | outcome [7] | outcome [8]
active: growth inhibition [1] 85% | growth inhibition [4] 101%

CN(C)CC(=O)Nc1cccc(Nc2nccc(NCC(O)c3ccccc3)n2)c1 (configuration not stated)
active: growth inhibition [4] 102%
inactive: growth inhibition [1] 3% | inhibition [2] 30% | inhibition [3] -5% | outcome [5] | outcome [6] | outcome [7] | outcome [8]

COc1cccc(CNC(=O)[C@@H]2CN(C(=O)c3ccccc3)CCN2)c1
inactive: growth inhibition [1] -1% | inhibition [2] 4% | inhibition [3] -2% | outcome [5] | outcome [6] | outcome [7] | outcome [8]
active: growth inhibition [4] 92%

CN(C(=O)Cc1ccc(Cl)c(Cl)c1)C1CCN(CCCCCNC(=O)/C=C/c2ccc(Cl)c(Cl)c2)CC1
inactive: growth inhibition [1] 13% | inhibition [3] -4% | outcome [5] | outcome [6] | outcome [7] | outcome [8]
active: inhibition [2] 87% | growth inhibition [4] 84%

Cc1ccc2nc(-c3ccc(C=CC(=O)NCc4ccc(Cl)c(Cl)c4)cc3)[nH]c2c1
inactive: growth inhibition [1] 18% | inhibition [2] 5% | inhibition [3] -5% | outcome [5] | outcome [6] | outcome [7] | outcome [8]
active: growth inhibition [4] 96%

c1ccc(-c2cc(NCCCn3ccnc3)nc(-c3cccnc3)n2)cc1
inactive: growth inhibition [1] 6% | inhibition [2] 15% | inhibition [3] 0% | outcome [5] | outcome [6] | outcome [7] | outcome [8]
active: growth inhibition [4] 84%

Cc1cccc2[nH]c(-c3ccc(-c4ccc(NC(=O)Nc5ccc(F)c(F)c5F)cc4)cc3)nc12
inactive: inhibition [3] -1% | outcome [5] | outcome [6] | outcome [7] | outcome [8]
active: growth inhibition [1] 97% | inhibition [2] 51% | growth inhibition [4] 100%

Cc1ccc(NC(=O)c2ccc3nccnc3c2)cc1OC1CCN(Cc2ccc(F)cc2)CC1
active: growth inhibition [4] 87%
inactive: growth inhibition [1] 24% | inhibition [2] 16% | inhibition [3] 4% | outcome [5] | outcome [6] | outcome [7] | outcome [8]

O=C(NCc1ccc(Cl)c(Cl)c1)c1cccc(C2CCCN(Cc3ccc4nc[nH]c4c3)C2)c1 (configuration not stated)
inactive: growth inhibition [1] 30% | inhibition [2] 3% | inhibition [3] 5% | outcome [5] | outcome [6] | outcome [7] | outcome [8]
active: growth inhibition [4] 95%

CCCNC(=O)c1cncc(-c2cccc(CNC3Cc4ccccc4C3)c2)c1
inactive: growth inhibition [1] 2% | inhibition [2] -2% | inhibition [3] -3% | outcome [5] | outcome [6] | outcome [7] | outcome [8]
active: growth inhibition [4] 100%

CCc1ccc(S(=O)(=O)Nc2ccc(CCN(C)C3CCN(C)CC3)cc2)cc1
active: growth inhibition [4] 86%
inactive: growth inhibition [1] 9% | inhibition [2] 25% | inhibition [3] -4% | outcome [5] | outcome [6] | outcome [7] | outcome [8]

C=CCc1cc(Cc2cnc(N)nc2N)cc(CCC)c1O
active: inhibition [2] 54% | growth inhibition [4] 90%
inactive: growth inhibition [1] 2% | inhibition [3] -1% | outcome [5] | outcome [6] | outcome [7] | outcome [8]

CCOc1ccc(-c2nonc2NC(=O)c2cccc(Cl)c2)cc1OCC
active: growth inhibition [1] 99% | growth inhibition [4] 100%
inactive: inhibition [2] -5% | inhibition [3] -8% | outcome [5] | outcome [6] | outcome [7] | outcome [8]

O=C(Cn1c(=O)oc2ccccc21)N1CCC(n2c(=O)n(CCCN3CCOCC3)c3ccccc32)CC1
inactive: inhibition [2] 11% | inhibition [3] 5% | outcome [5] | outcome [6] | outcome [7] | outcome [8]
active: growth inhibition [1] 101% | growth inhibition [4] 99%

Clc1cccnc1N1CCN(c2ncccc2Cl)CC1
inactive: growth inhibition [1] 0% | inhibition [2] 2% | inhibition [3] 4% | outcome [5] | outcome [6] | outcome [7] | outcome [8]
active: growth inhibition [4] 97%
